The source made the active and inactive calls. Rule for the calls: active = hit-call score of the fitted dose curve at least 0.9, where 1 is the maximum; inactive = score below 0.9.
Legend:
Decorin, DCN (gene 1634) = experiment: BSK_MyoF_Decorin: BioMAP Diversity Plus: MyoF Assay for Decorin Biomarker Activity (AID 2284265); conditions: primary human lung fibroblasts
Procedure, shortened: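 Compound is added to lung fibroblast cultures; cells incubate 24 h; decorin is then measured by ELISA; the response is analysed upward against DMSO controls.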

[1] = read-out: Matrix Metallopeptidase 1 (MMP1), MMP1 (gene 4312); experiment: BSK_MyoF_MMP1: BioMAP Diversity Plus: MyoF Assay for Matrix Metallopeptidase 1 (MMP1) Biomarker Activity (AID 2284268); conditions: primary human lung fibroblasts
Procedure, shortened: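 Lung fibroblast cultures were dosed with test chemicals and, after 24 h, MMP1 levels were measured by ELISA; responses were referenced to DMSO and analysed for increases.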

[2] = read-out: TIMP metallopeptidase inhibitor 1 (TIMP1), TIMP1 (gene 7076); experiment: BSK_MyoF_TIMP1: BioMAP Diversity Plus: MyoF Assay for TIMP metallopeptidase inhibitor 1 (TIMP1) Biomarker Activity (AID 2284269); conditions: primary human lung fibroblasts
Procedure, shortened: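 ELISA quantified TIMP-1 levels after 24 h dosing of primary human lung fibroblasts, with DMSO as baseline. Parallel SRB total protein staining (0.1% SRB after TCA fixation, 560 nm) flagged overt cytotoxicity.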

[3] = IUF_NPC2c_oligodendrocyte_migration_120hr: Leibniz Research Institute for Environmental Medicine (IUF) 120-hour Neural Progenitor Cell Migration Assay for Oligodendrocyte Migration (NPC2c) (AID 2284297)
Procedure, shortened: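 Read-out is the mean distance of O4-positive oligodendrocytes from the sphere core edge at 120 h, normalized to radial glia migration and fitted in the gain direction against DMSO. Spheres of primary human neural progenitors differentiated on laminin under continuous compound exposure.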

[4] = IUF_NPC2a_radial_glia_migration_120hr: Leibniz Research Institute for Environmental Medicine (IUF) 120-hour Neural Progenitor Cell Migration Assay for Radial Glia Migration (NPC2a) (AID 2284298)
Procedure, shortened: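 Readout: distance in um from sphere core edge to migration-area edge, derived from Hoechst nuclei density with a threshold-defined polynomial boundary. Spheres: hNPC, GW 16-19, 0.3 mm, on PDL/laminin; exposure 5 days; DMSO is baseline.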

[5] = IUF_NPC2a_radial_glia_migration_72hr: Leibniz Research Institute for Environmental Medicine (IUF) 72-hour Neural Progenitor Cell Migration Assay for Radial Glia Migration (NPC2a) (AID 2284299)
Procedure, shortened: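 Readout: mean of four manual brightfield measurements of radial glia migration distance (um) at 72 h. hNPC spheres (0.3 mm) exposed to 7 compound concentrations plus solvent control on PDL/laminin, 37C, 5% CO2; activity fitted relative to DMSO.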

[6] = IUF_NPC2b_neuronal_migration_120hr: Leibniz Research Institute for Environmental Medicine (IUF) 120-hour Neural Progenitor Cell Migration Assay for Neuron Migration (NPC2b) (AID 2284300)
Procedure, shortened: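 Read-out is mean distance from sphere edge to each TUBB3-positive neuron at 120 h, expressed relative to radial glia migration distance and to DMSO baseline. Single 0.3 mm human NPC spheres differentiated on laminin under continuous compound exposure.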

[7] = IUF_NPC3_neuronal_differentiation_120hr: Leibniz Research Institute for Environmental Medicine (IUF) 120-hour Neuronal Differentiation Assay (NPC3) (AID 2284301)
Procedure, shortened: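 Value is percent TUBB3-positive neurons among Hoechst-stained nuclei in the migration area, scored by trained CNN after 120 h differentiation. Primary hNPC spheres on poly-D-lysine/laminin, N2 medium, continuous dosing from day 0, half-refeed day 3; DMSO reference.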

[8] = read-out: Intercellular Adhesion Molecule 1 (ICAM1), ICAM1 (gene 3383); experiment: BSK_BE3C_ICAM1: BioMAP Diversity Plus: BE3C Assay for Intercellular Adhesion Molecule 1 (ICAM1) Biomarker Activity (AID 2284278); conditions: primary human bronchial epithelial cells;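 note: cell-surface ICAM-1 protein level quantified by ELISA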
Procedure, shortened: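 ELISA read-out of ICAM-1 on human lung bronchial epithelial primary cells, 24 h post-dosing; positive-direction curve fit, DMSO = baseline. SRB total-protein staining of parallel cultures flagged overt cytotoxicity.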

[9] = read-out: Interferon-inducible T-cell alpha chemoattractant (ITAC), CXCL11 (gene 6373); experiment: BSK_BE3C_ITAC: BioMAP Diversity Plus: BE3C Assay for Interferon-inducible T-cell alpha chemoattractant (ITAC) Biomarker Activity (AID 2284279); conditions: primary human bronchial epithelial cells
Procedure, shortened: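 ELISA for I-TAC in primary human bronchial epithelial cultures 24 h post-treatment, fitted relative to DMSO baseline in positive direction. Cytotoxicity checked in parallel cultures by sulforhodamine B protein staining.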

[10] = read-out: Interleukin-8 (IL8), CXCL8 (gene 3576); experiment: BSK_BE3C_IL8: BioMAP Diversity Plus: BE3C Assay for Interleukin-8 (IL8) Biomarker Activity (AID 2284280); conditions: primary human bronchial epithelial cells
Procedure, shortened: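 Primary human bronchial epithelial cells (BE3C system) were exposed to test chemical for 24 h, and IL-8 levels were then measured by ELISA. Activity was fitted in the positive (gain-of-signal) direction against a DMSO negative-control baseline.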

[11] = read-out: Epidermal growth factor receptor (EGFR), EGFR (gene 1956); experiment: BSK_BE3C_EGFR: BioMAP Diversity Plus: BE3C Assay for Epidermal growth factor receptor (EGFR) Biomarker Activity (AID 2284281); conditions: primary human bronchial epithelial cells
Procedure, shortened: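 Human primary bronchial epithelial cells were exposed to compound for 24 h, and cell-surface EGFR was then quantified by ELISA. Activity was fitted in the positive direction against the DMSO vehicle baseline.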

KRT18 (gene 3875) = experiment: BSK_BE3C_Keratin818: BioMAP Diversity Plus: BE3C Assay for Keratin 818 Biomarker Activity (AID 2284282); conditions: primary human bronchial epithelial cells
Procedure, shortened: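 ELISA read-out of Keratin 8/18 in BE3C human bronchial epithelial cultures, 24 h post-dosing; positive-direction fit vs DMSO baseline.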

[12] = read-out: Matrix Metallopeptidase 9 (MMP9), MMP9 (gene 4318); experiment: BSK_BE3C_MMP9: BioMAP Diversity Plus: BE3C Assay for Matrix Metallopeptidase 9 (MMP9) Biomarker Activity (AID 2284283); conditions: primary human bronchial epithelial cells
Procedure, shortened: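 BE3C, human bronchial epithelial primary cells; 24 h post-dose; MMP-9 by ELISA; positive fit vs DMSO; SRB (0.1%, TCA-fixed, 560 nm) parallel cytotox.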

[13] = read-out: Plasminogen activator inhibitor-1 (PAI1), SERPINE1 (gene 5054); experiment: BSK_CASM3C_PAI1: BioMAP Diversity Plus: CASM3C Assay for Plasminogen activator inhibitor-1 (PAI1) Biomarker Activity (AID 2284284); conditions: primary human coronary artery smooth muscle cells;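 note: PAI-1 protein level measured by ELISA 24 h after dosing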
[14] = read-out: Monocyte Chemoattractant Protein-1 (MCP1), CCL2 (gene 6347); experiment: BSK_hDFCGF_MCP1: BioMAP Diversity Plus: hDFCGF Assay for Monocyte Chemoattractant Protein-1 (MCP1) Biomarker Activity (AID 2284285); conditions: primary human foreskin fibroblasts
Procedure, shortened: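 MCP-1 ELISA readout was taken 24 hours after dosing primary human dermal fibroblasts in the hDFCGF system, with DMSO as baseline. Parallel sulforhodamine B staining of total protein tracked overt cytotoxicity.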

[15] = read-out: Intercellular Adhesion Molecule 1 (ICAM1), ICAM1 (gene 3383); experiment: BSK_hDFCGF_ICAM1: BioMAP Diversity Plus: hDFCGF Assay for Intercellular Adhesion Molecule 1 (ICAM1) Biomarker Activity (AID 2284287); conditions: primary human foreskin fibroblasts
Procedure, shortened: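 ICAM-1 ELISA readout 24 h after dosing, DMSO as baseline, in human dermal foreskin fibroblast cultures. Cytotoxicity checked in parallel wells by SRB staining (0.1% SRB, 10% TCA fixation, 560 nm).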

[16] = read-out: TIMP metallopeptidase inhibitor 2 (TIMP2), TIMP2 (gene 7077); experiment: BSK_hDFCGF_TIMP2: BioMAP Diversity Plus: hDFCGF Assay for TIMP metallopeptidase inhibitor 2 (TIMP2) Biomarker Activity (AID 2284289); conditions: primary human foreskin fibroblasts
Procedure, shortened: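 Primary human foreskin fibroblasts in the hDFCGF system, dosed for 24 h; TIMP-2 level measured by ELISA, fitted in the positive direction against DMSO; cytotoxicity checked in parallel by sulforhodamine B total protein staining.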

[17] = read-out: Thrombomodulin, THBD (gene 7056); experiment: BSK_LPS_Thrombomodulin: BioMAP Diversity Plus: LPS Assay for Thrombomodulin Biomarker Activity (AID 2284296)
Procedure, shortened: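 Thrombomodulin on the surface of LPS-activated endothelial/PBMC co-cultures was quantified by ELISA at 24 hours post-dosing, with DMSO as baseline. Parallel SRB total-protein staining flagged overt cytotoxicity.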

## Cc1ccccc1OP(=O)(Oc1ccccc1C)Oc1ccccc1C
Decorin, DCN (gene 1634)
  AC50: 20 µM (active)
[1]
  outcome: inactive
[2]
  AC50: 20 µM (active)
[3]
  outcome: inactive
[4]
  AC50: 10 µM (active)
[5]
  outcome: inactive
[6]
  outcome: inactive
[7]
  outcome: inactive

## CC(C)N(C(=O)CCl)c1ccccc1
Decorin, DCN (gene 1634)
  AC50: 6 µM (active)
[1]
  outcome: inactive
[2]
  AC50: 3.53 µM (active)

## CCOC(=O)C(SP(=S)(OC)OC)c1ccccc1 (stereo not drawn)
Decorin, DCN (gene 1634)
  outcome: inactive
[1]
  outcome: inactive
[2]
  outcome: inactive

## Cc1ccc2nc3sc(=O)sc3nc2c1
Decorin, DCN (gene 1634)
  AC50: 5 µM (active)
[1]
  AC50: 5 µM (active)
[2]
  outcome: inactive

## CCCCOC(=O)COC(=O)c1ccccc1C(=O)OCCCC
[8]
  outcome: inactive
[9]
  outcome: inactive
[10]
  outcome: inactive
[11]
  outcome: inactive
KRT18 (gene 3875)
  outcome: inactive
[12]
  outcome: inactive
[13]
  outcome: inactive
[14]
  outcome: inactive
[15]
  outcome: inactive
[16]
  outcome: inactive
[17]
  outcome: inactive [primary human HUVEC with PBMC]

## CC(C=O)Cc1ccc2c(c1)OCO2 (stereo not drawn)
Decorin, DCN (gene 1634)
  outcome: inactive
[1]
  outcome: inactive
[2]
  outcome: inactive

## OCCCCO
[8]
  outcome: inactive
[9]
  outcome: inactive
[10]
  outcome: inactive
[11]
  outcome: inactive
KRT18 (gene 3875)
  outcome: inactive
[12]
  outcome: inactive
[13]
  outcome: inactive
[14]
  outcome: inactive
[15]
  outcome: inactive
[16]
  outcome: inactive
[17]
  outcome: inactive

## O=c1oc2ccccc2c(O)c1C(CC(O)c1ccc(-c2ccc(Br)cc2)cc1)c1ccccc1 (stereo not drawn)
Decorin, DCN (gene 1634)
  AC50: 9.45 µM (active)
[1]
  outcome: inactive
[2]
  AC50: 7.83 µM (active)

## CCOP(=O)(OCC)OC(=CCl)c1ccc(Cl)cc1Cl
Decorin, DCN (gene 1634)
  AC50: 20 µM (active)
[1]
  AC50: 31.7 µM (active)
[2]
  outcome: inactive

## O=S1OC[C@@H]2[C@H](CO1)[C@]1(Cl)C(Cl)=C(Cl)[C@@]2(Cl)C1(Cl)Cl (stereo partly drawn)
[3]
  outcome: inactive
[4]
  outcome: inactive
[5]
  outcome: inactive
[6]
  outcome: inactive
[7]
  outcome: inactive

## OC(Cc1ccccc1Cl)(Cn1[nH]cnc1=S)C1(Cl)CC1 (stereo not drawn)
Decorin, DCN (gene 1634)
  outcome: inactive
[1]
  outcome: inactive
[2]
  outcome: inactive
[3]
  outcome: inactive
[4]
  AC50: 43 µM (active)
[5]
  AC50: 36 µM (active)
[6]
  outcome: inactive
[7]
  AC50: 17.5 µM (active)

## O=C(O)COc1cc(Cl)c(Cl)cc1Cl
Decorin, DCN (gene 1634)
  outcome: inactive
[1]
  outcome: inactive
[2]
  outcome: inactive

## CCOC(=O)CCN(SN(C)C(=O)Oc1cccc2c1OC(C)(C)C2)C(C)C
Decorin, DCN (gene 1634)
  outcome: inactive
[1]
  outcome: inactive
[2]
  outcome: inactive

## C#CCOC(=O)/C=C(C)/C=C/CC(C)CCCC(C)C (stereo not drawn)
Decorin, DCN (gene 1634)
  outcome: inactive
[1]
  outcome: inactive
[2]
  outcome: inactive

## O=C(CCl)NCO
Decorin, DCN (gene 1634)
  outcome: inactive
[1]
  outcome: inactive
[2]
  outcome: inactive

## O=S(=O)(c1ccc(Cl)cc1)c1cc(Cl)c(Cl)cc1Cl
Decorin, DCN (gene 1634)
  outcome: inactive
[1]
  AC50: 20 µM (active)
[2]
  outcome: inactive

## Oc1cccc(-c2ccccc2)c1
Decorin, DCN (gene 1634)
  outcome: inactive
[1]
  AC50: 31.2 µM (active)
[2]
  outcome: inactive

## CS(=O)(=O)c1ccc(C(=O)C2C(=O)CCCC2=O)c(Cl)c1COCC(F)(F)F
[3]
  outcome: inactive
[4]
  outcome: inactive
[5]
  outcome: inactive
[6]
  outcome: inactive
[7]
  outcome: inactive

## Oc1c(Br)cc(Br)cc1Br
Decorin, DCN (gene 1634)
  outcome: inactive
[1]
  AC50: 12.4 µM (active)
[2]
  outcome: inactive

## N#CCCC(Br)(C#N)CBr (stereo not drawn)
Decorin, DCN (gene 1634)
  outcome: inactive
[1]
  outcome: inactive
[2]
  AC50: 20 µM (active)

## Cc1c([N+](=O)[O-])c(C)c([N+](=O)[O-])c(C(C)(C)C)c1[N+](=O)[O-]
Decorin, DCN (gene 1634)
  outcome: inactive
[1]
  AC50: 20 µM (active)
[2]
  outcome: inactive

## Cc1cc(C(F)(C(F)(F)F)C(F)(F)F)ccc1NC(=O)c1cccc(I)c1C(=O)NC(C)(C)CS(C)(=O)=O
[3]
  outcome: inactive
[4]
  outcome: inactive
[5]
  outcome: inactive
[6]
  outcome: inactive
[7]
  outcome: inactive

Reference: PubChem BioAssay (EPA / NIEHS)
